A word on the inhibition: it is the drop in the measured response relative to a control, in per cent.

Each structure is given as a SMILES string. Out of some 330,000 compounds screened, about 4,900 (1.5%) were called active. The list comes from a sample in which actives are over-represented; it also holds similar structures and randomly drawn compounds. Values without a mark were called inactive.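 The calls were made as follows: active = inhibition above about 50% at the single test dose (limit read from the data); inactive = the rest.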

The target of this assay is Sentrin-specific protease 7 (Homo sapiens) (UniProt Q9BQF6). Briefly: SENP7 protease inhibitors, primary screen, biochemical, luminescence, uHTS (AID 434973).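 Also: plate controls were DMSO with enzyme for no effect and no enzyme buffer wells for full effect.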 To be noted: recombinant SENP7, Z-RLRGG-aminoluciferin luminescence, 40 min; at 5 µM; active compounds read high.
In the case of `CCCc1cc(C(=O)Nc2ccc(Cl)cn2)cs1`, the inhibition was 76.6% (active).

Regarding `O=C(Nc1cccc(-c2nnc(-c3ccccc3)o2)c1)C1CCCO1` (stereo unspecified), the inhibition is 1.95%.

For the compound `CC(C)CCOc1ccc(C(=O)C[N+]2(C)CCOCC2)cc1`, the inhibition is 0.789%.

Take `O=C(c1ccc(F)cc1)n1cc(C(=S)N2CCOCC2)c2ccccc21`: the inhibition was -1.66%.

Take `O=C(Cc1ccc(S(=O)(=O)N2CCOCC2)s1)N1CCN(c2ccc(C(F)(F)F)cc2[N+](=O)[O-])CC1`: the inhibition was -8%.

For the compound `O=C1C2C3C=CC(C3)C2C(=O)N1c1ccc(S(=O)(=O)Nc2nccs2)cc1` (stereo unspecified), the inhibition was 4.27%.

As to `O=C(CCc1nc2sc3c(c2c(=O)[nH]1)CCCC3)NCC(=O)Nc1ccccc1Br`, the inhibition was 2.2%.

Consider `Nc1nonc1-n1nnc(C(=O)N/N=C/c2ccc(Cl)cc2)c1-c1ccc2c(c1)OCO2`, for which the inhibition was -3.14%.

With `Cc1ccc(NC(=O)NC(=O)c2ccccc2)cc1F`, the inhibition is 23.1%.

With `CCOC(=O)C1=NNC2(c3ccc(Cl)cc3)C(=O)N(c3cc(C)cc(C)c3)C(=O)C12` (stereo unspecified), the inhibition was 6.05%.

As to `CCOC(=O)CCP(=O)(O)C(O)(c1ccccc1)c1ccccc1`, the inhibition was -5.54%.

As for `CSc1ccc(C#N)cc1NC(=O)c1ccc(Cl)cc1`, the inhibition is 0.394%.

For the compound `COc1ccccc1-c1nnc(NC(=O)c2ccc3ncsc3c2)o1`, the inhibition was 4.87%.

Consider `Cc1ccc(C(=O)N(CC(=O)NC2CCCC2)c2ccc(F)cc2)s1`, for which the inhibition was -4.07%.

As for `CS(=O)(=O)n1nc(-c2ccco2)nc1N`, the inhibition was 3.45%.

On to `O=S(=O)(NCCS(=O)(=O)N1CCN(c2ccccc2)CC1)c1ccc(F)cc1`, for which the inhibition is 9.28%.

Regarding `COc1ccccc1N1CC(O)=C(c2nc3ccccc3s2)C1=N`, the inhibition is -12.5%.

As to `O=C(Cc1ccccc1)NNS(=O)(=O)c1ccc([N+](=O)[O-])cc1`, the inhibition is 3.61%.

`COc1ccccc1-c1nc(C(F)(F)F)c(OC)o1`: the inhibition was -6.4%.

`Cc1ccc(NC(=O)CSCC(=O)Nc2sccc2C#N)cc1`: the inhibition was 1.52%.

Turning to `CCCn1c(CCNc2nc(-c3ccc(OC)cc3)cs2)nc2ccccc21`, the inhibition was 0.961%.

On to `Cc1ccc2nc(/C(C#N)=C\c3ccc(OC(=O)c4cccs4)cc3)[nH]c2c1`, for which the inhibition is -1.03%.

Consider `CCN(CC)S(=O)(=O)c1ccc(N2CCOCC2)c(NC(=O)c2ccc(=O)n(C)n2)c1`, for which the inhibition is -0.97%.

In the case of `COc1ccc([N+](=O)[O-])cc1N(CC(O)CN(CC(C)C)CC(C)C)S(=O)(=O)c1ccc(C)cc1` (stereo unspecified), the inhibition was 3.08%.

As to `Cc1nc2cc(NC(=O)Nc3cccc(F)c3)ccc2n1C`, the inhibition is 96.5% (active).

`Cc1ccc(-n2nc(-c3ccco3)cc2C(=O)NCc2cccnc2)cc1`: the inhibition is 0.29%.

Take `COc1ccc(/C(C)=N/N2CCOCC2)c(O)c1`: the inhibition was 9.39%.

With `O=C(Nc1ccccc1)c1ccc2c(c1)OCCCO2`, the inhibition is 90.7% (active).

On to `CCOCCCNC(=S)N1CCC(NC(=O)C2CCCCC2)CC1`, for which the inhibition is -2.06%.

For `O=C(Nc1ccc(C2CC2(Cl)Cl)cc1)c1cccc([N+](=O)[O-])c1` (stereo unspecified), the inhibition is 54.2% (active).

With `CC1=NN(C(N)=S)C(=O)C1N=Nc1cc(Cl)ccc1Cl` (stereo unspecified), the inhibition was -5.66%.

With `CCn1ccnc1CN(C)C(=O)c1cc(COc2ccc(Cl)cc2OC)on1`, the inhibition is 5.22%.

Turning to `O=C(Nc1ccccc1)c1cc2ccccc2[nH]1`, the inhibition is 76% (active).

Turning to `Cc1ccc(S(=O)(=O)N2CCN(C(=O)c3ccc(-n4cncn4)c([N+](=O)[O-])c3)CC2)cc1`, the inhibition is 0.142%.

As to `O=C(Nc1ccc(Cl)cc1)c1cc2nc(C3CC3)cc(C(F)(F)F)n2n1`, the inhibition is 2.83%.

`Cc1cccc(NC(=O)c2ccc3ccccc3n2)n1`: the inhibition was 78.7% (active).

For the compound `CCNc1nc(N)nc(Oc2ccc(OCC)nn2)n1`, the inhibition is 73.1% (active).

Take `O=c1c(-c2ccccc2)cnc2n1CCS2`: the inhibition was 4.7%.

Take `CCc1cc(=O)oc2cc(OCC(=O)N3CCCc4ccccc43)ccc12`: the inhibition is -13.1%.

Take `Cc1cccc(C)c1NC(=O)CNC(=O)c1ccc2c(c1)OCCO2`: the inhibition is -14.1%.

As for `COc1ccc(-c2sc3ccccc3c2-c2ccc(OCCN3CCOCC3)cc2)cc1`, the inhibition is -12.1%.

`Cc1ccc(NC(=O)c2cccc(S(=O)(=O)N3CCCc4ccccc43)c2)nc1`: the inhibition is 5.31%.

For the compound `Cc1ccc(-n2c(-c3ccc(Cl)cc3)n[nH]c2=S)cc1`, the inhibition is -0.859%.

On to `CCN1C(=O)c2cccc3c(N)ccc1c23`, for which the inhibition is 95.9% (active).

Regarding `CN(C(=O)Nc1ccc(Cl)cc1)n1cnc2ccccc2c1=O`, the inhibition is -9.71%.

On to `COc1cccc(C(=O)Nc2nnc(S(=O)(=O)N3CCCCC3)s2)c1`, for which the inhibition was 11.4%.

Consider `CC(=O)c1sc(NC(=O)c2ccc(C)cc2)nc1C`, for which the inhibition was 71.5% (active).

Turning to `CC(C)c1ccc(S(=O)(=O)N2CCC3(CC2)OCCO3)cc1`, the inhibition is 3.85%.

For `CO[C@@H]1[C@@H](OC(N)=O)[C@@H](O)C(Oc2ccc3c(O)c(NC(=O)c4ccc(O)c(CC=C(C)C)c4)c(=O)oc3c2C)OC1(C)C` (stereo partly specified), the inhibition was -1.54%.

Regarding `COc1ccccc1NC(=O)c1ccc(N2CC3CC(C2)c2cccc(=O)n2C3)c(NC(=O)c2cccnc2)c1` (stereo unspecified), the inhibition is 70.4% (active).

For the compound `CCOc1ccc(S(=O)(=O)Nc2ccncc2)c(C)c1C`, the inhibition is -7.98%.

Consider `Cc1ccc(-c2ccc(/C=C(\C#N)C(N)=S)o2)c([N+](=O)[O-])c1`, for which the inhibition was 2.25%.

Consider `CCn1cc(C(=O)N[C@@H](C)C(=O)NCCO)c(=O)c2cc3c(cc21)OCO3`, for which the inhibition is -6.11%.

`O=C(CC1C(=O)NCCN1CC(c1ccccc1)c1ccccc1)NCCc1cn[nH]c1` (stereo unspecified): the inhibition is -0.769%.

Turning to `CCOc1ccc(C(=O)Nc2cccc(SC)c2)cc1`, the inhibition was 88.7% (active).

Regarding `O=C(Nc1ccc(Cl)cn1)c1ccc2c(c1)OCCO2`, the inhibition was 82.6% (active).

In the case of `CCOc1cc(NC(=O)CCl)c(OCC)cc1NC(C)=O`, the inhibition is 5.15%.

In the case of `COc1ccc(C(=O)Cc2cnn(-c3ccccc3)c2)c(O)c1`, the inhibition was 5.94%.

Consider `COC(=O)c1ccc(COc2ccc(C#N)cc2)o1`, for which the inhibition is 0.574%.

As for `O=C(Nc1ccc(F)cc1)c1cc2c(s1)CCCC2`, the inhibition was 87% (active).

In the case of `Cc1cccc(C(=O)OCC(=O)Nc2ccc(F)cc2)c1`, the inhibition is -5.6%.

With `Cc1nn(C)cc1C(=O)c1ccccc1`, the inhibition was 7.95%.

On to `CNC(=S)N/N=C/c1ccc(N2CCOCC2)s1`, for which the inhibition is 12.6%.

As for `COc1cc2ccccc2cc1C(=O)Nc1ccncc1`, the inhibition was 7.87%.

In the case of `O=C(/C=C/NCc1ccc(F)cc1)c1ccccc1`, the inhibition is 7.34%.

For `COc1ccc(CC(=O)OC(C)C(=O)Nc2ccc(S(N)(=O)=O)cc2)cc1` (stereo unspecified), the inhibition is 0.778%.

As for `OC(COCC1COc2ccccc2O1)CN1CCN(c2ccc(F)cc2)CC1` (stereo unspecified), the inhibition was -0.332%.

As for `CCC1(CC)NC(=O)N(Cc2nc3ccccc3s2)C1=O`, the inhibition was -4.41%.

With `Cc1ccc(Nc2nc(-c3ccc(O)cc3O)cs2)nc1`, the inhibition is -5.69%.

On to `CCC1CCCCN1CCNC(=O)c1[nH]c(C)c(C(C)=O)c1C` (stereo unspecified), for which the inhibition was 0.149%.

As to `CC(=O)Nc1ccc(S(=O)(=O)N2CCN(S(=O)(=O)c3cccs3)CC2)cc1`, the inhibition is -14%.

Consider `O=C(Cn1cnc2ccccc2c1=O)NNC(=O)c1ccccc1F`, for which the inhibition is -11%.

Take `CN(CC(=O)Nc1ccc(Cl)cc1)CC(=O)Nc1cccc2ccccc12`: the inhibition was -3.2%.

For the compound `CCC(C)CCN1CCN=C1N(C)C` (stereo unspecified), the inhibition was 9.82%.

Turning to `CCOC(=O)c1ccc(NC(=O)c2cc(=O)[nH]c3ccccc23)cc1`, the inhibition is 4.62%.

Regarding `COc1ccc(-c2cn3ccsc3n2)cc1`, the inhibition is 58.5% (active).

As for `Cc1ccc(CCCOC(=O)C[N+]2(C)CCCC2)cc1`, the inhibition was 8.46%.

Turning to `COc1cc(C(=O)OC2CCOC2=O)c([N+](=O)[O-])cc1OC` (stereo unspecified), the inhibition was -1.58%.

For the compound `COc1ccc(/C=C2\SC(=S)N(CCC(=O)Nc3cccc(C(=O)O)c3)C2=O)cc1OC`, the inhibition is -3.5%.

`COc1ccc(Cc2nnc(SCC(=O)c3cccc([N+](=O)[O-])c3)n2C)cc1`: the inhibition is 73.6% (active).

For the compound `Cc1cc(=O)[nH]c(S)c1C#N`, the inhibition is 7.81%.

For the compound `COc1ccc(-c2cn3cccnc3n2)cc1`, the inhibition is 1.35%.

Regarding `Cc1cc2oc(=O)cc(CN3CCN(S(=O)(=O)c4cccs4)CC3)c2cc1C(C)C`, the inhibition was 8.53%.

For the compound `CCN(CC(=O)Nc1ccc(NC(C)=O)cc1)C(=O)CSC(=S)N1CCCC1`, the inhibition was -7.39%.

`Cc1ccnc(NC(=O)Cn2ccc([N+](=O)[O-])n2)c1`: the inhibition is 10%.

On to `CC1CCc2c(c3ccccc3[nH]c2=O)O1` (stereo unspecified), for which the inhibition is 4.43%.

As to `COc1ccccc1NC(=O)c1ccc2nc(N3C(=O)CCC3=O)sc2c1`, the inhibition was -10.2%.

As for `Cc1ccc(C(=O)C(=S)N2CCOCC2)cc1`, the inhibition is -2.91%.

As for `CN(c1ccc2nc3ccccc3c(=O)n2n1)C1CCCCC1`, the inhibition is 93.7% (active).

Take `COC(=O)c1cc(NC(=O)CN2CCN(C(C)=O)CC2)cc(C(=O)OC)c1`: the inhibition is 11.3%.

As for `CSc1ccc(/C=N/NC(=O)c2cccc(Cl)c2)cc1`, the inhibition was 96% (active).

Consider `CN(C)c1cc(-c2ccc(F)cc2)oc(=O)c1Cl`, for which the inhibition was 5.73%.

Consider `C=CCOc1ccc(/C=C/C(=O)OCC(=O)NC(C)c2ccc(F)cc2)cc1` (stereo unspecified), for which the inhibition was -12.8%.

As to `C1=C(CCNc2ncnc3c2cnn3-c2ccccc2)CCCC1`, the inhibition is 56.6% (active).

In the case of `Brc1ccc(-c2nnc(-c3ccccc3)o2)o1`, the inhibition is 57.6% (active).

As to `CN(Cc1c(F)cccc1Cl)C(=O)CNC(=O)c1ccc2c(c1)OCO2`, the inhibition was -9.22%.

For the compound `CC(C)Cc1ccc(S(=O)(=O)N2CCN(C(=O)c3ccco3)CC2)cc1`, the inhibition is 3.59%.

`CS(=O)(=O)N1CCN(C(=O)CSc2ccccc2)CC1`: the inhibition is -0.93%.

With `O=c1ccnc(Nc2ccc(Cl)cc2)[nH]1`, the inhibition is 3.66%.

Take `COCn1c(COc2ccccc2)nc2ccccc21`: the inhibition was 65.8% (active).

Turning to `COc1ccc(CNC(=O)CN(Cc2ccccc2Cl)C(=O)c2csnn2)cc1`, the inhibition was -0.595%.

The values are drawn from PubChem BioAssay AID434973 (Sanford-Burnham Center for Chemical Genomics, 2010).
